High-throughput results: PubChem BioAssay, National Center for Advancing Translational Sciences (NCATS)
GLP-1R agonist: agonists of human GLP-1 receptor; HEK293 GLP-1R CRE-luciferase, luminescence, 4-6 h; cells express a hypersensitive GLP-1R form; Potency, µM (top dose mostly 45.6 µM), for the others: at the top dose activation, usual class: activators; P43220; hit rate 0.007% among 380,000; AID 624172; further: % of control where 0% means no effect
Target sequence (P43220 whole entry, looked up): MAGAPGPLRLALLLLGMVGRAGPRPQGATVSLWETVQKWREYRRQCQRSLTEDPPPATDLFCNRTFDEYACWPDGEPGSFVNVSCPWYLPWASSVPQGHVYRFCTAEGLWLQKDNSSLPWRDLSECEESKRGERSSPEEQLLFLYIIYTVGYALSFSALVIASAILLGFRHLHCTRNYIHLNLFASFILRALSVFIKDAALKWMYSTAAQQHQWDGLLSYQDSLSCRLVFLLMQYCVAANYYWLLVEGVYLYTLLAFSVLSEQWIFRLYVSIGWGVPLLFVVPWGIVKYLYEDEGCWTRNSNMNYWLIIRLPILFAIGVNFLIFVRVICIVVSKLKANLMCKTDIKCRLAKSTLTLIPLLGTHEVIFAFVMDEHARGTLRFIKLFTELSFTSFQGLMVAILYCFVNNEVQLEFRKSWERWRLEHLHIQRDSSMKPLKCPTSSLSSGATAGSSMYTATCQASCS
GLP-1R inv ag: GLP-1 receptor (human) inverse agonism; P43220; HEK293 GLP-1R CRE-luciferase, luminescence, 24 h; GLP-1R form is constitutively active; Potency, µM (highest dose often 38.3 µM), for inactives: top-dose activity change, negative = inhibition, actives largely listed as inhibitors; hit rate 1.6% among 410,000; AID 624417; further: on the % scale 0 is the no-effect control and ±100 the full control effect; nearly all actives have a fitted effect of over 55% in size
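Seeding at 200 cells/uL, 12 h culture, 24 hr compound treatment, then luciferase reagent and a luminescence read; cells are HEK293 stably expressing a constitutively active GLP-1R plus cAMP-responsive luciferase.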
S2 tox: reduces viability in counter-screen for ATXN expression inhibitors; hit rate 0.49% among 400,000; Potency, µM (titrated, usually from 56.7 µM), actives largely listed as cytotoxic; S2 cells (HEK-293 line with an ATXN2-luciferase reporter) viability, CellTiter-Fluor protease fluorescence, 24 h; further: nearly all actives have a fitted effect of over 40% in size
HepG2 viability: counter-screen for TGF-b inhibitors: cytotoxicity in HepG2 cells. HepG2 CAGA-GFP viability, ATP luminescence, 18 h. Potency, µM (top dose mostly 46.1 µM), for inactives: top-dose activity change, negative = cytotoxicity, actives largely listed as cytotoxic. hit rate 0.76% among 410,000
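CellTiter-Glo luminescence gave cytotoxicity after 18 hours at 37 degrees C. The cells were HepG2 CAGA-GFP in 1% FBS DMEM, stimulated with 500 pg/mL TGF-beta after compound addition. %Activity was normalised to no-cell wells (complete cell-killing) and DMSO (no toxicity), and curves were fitted and classified.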
ATXN2 expr inh: inhibitors of ATXN2 expression; HEK-293 ATXN2-luciferase reporter, luminescence, 24 h; Potency, µM (top dose mostly 57 µM), for the others: at the top dose activity change, negative = inhibition, hits mostly inhibitors; hit rate 0.72% among 360,000; further: on the % scale 0 is the no-effect control and ±100 the full control effect; nearly all actives have a fitted effect of over 55% in size
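ATXN2-luciferase reporter cells (luciferase flanked by upstream and downstream ATXN2 gene portions) were treated 24 h at 37 °C with compounds at up to 57 uM. SteadyGlo luminescence gave expression; GF-AFC fluorescence gave viability.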
TGFb SMAD3 inh: blocks TGF-b signaling | AID 588855 | HepG2 CAGA-GFP TGF-b/SMAD3 reporter, GFP fluorescence, 18 h; TGF-beta stimulated, 500 pg/mL final | hit rate 1.2% among 410,000 | Potency, µM (series often up to 46.1 µM), for the others: top-dose activity, negative = inhibition, actives largely listed as inhibitors; further: on the % scale 0 is the no-effect control and ±100 the full control effect; nearly all actives have a fitted effect of over 65% in size
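Cell-based qHTS in HEPG2 carrying a CAGA-GFP Smad reporter; compounds added before 500 pg/mL final TGF-beta, 18 h incubation at 37 degrees C, GFP fluorescence quantified per cell by imaging cytometry.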
Numbers without * were called inactive; i = inactive; ? = inconclusive; nt = no result shown. Only some compounds are listed: those with a hit (about 3.7% of all), similar ones and a draw of the others. The call rests on the fitted dose curve; in most records, active means well fitted curve in the direction sought with a large enough effect; inconclusive means small, poorly fitted or top-dose-only effect, or another doubt; inactive means no such curve, though single readings can be large; an effect the other way counts as inactive or inconclusive. Potency means the concentration at half of the fitted maximal effect.

SMILES	GLP-1R agonist	GLP-1R inv ag	S2 tox	HepG2 viability	ATXN2 expr inh	TGFb SMAD3 inh
O=C(Cc1ccccc1)NNc1ccc2ccccc2c1	-1%	0.56µM*	?	-36%	nt	?
COc1cccc(Nc2nc3cc(Cl)c(Cl)cc3nc2-n2nc(C)cc2C)c1	nt	5%	i	-8%	0%	13%
CN(C)CCCN(C(=O)c1ccco1)c1nc2cc3c(cc2s1)OCO3	1%	-13%	i	-30%	14µM*	-19%
N#Cc1ccccc1Sc1ccccc1C(=O)Nc1ccc2ccccc2c1	8%	?	i	-13%	nt	-13%
CCOc1ccccc1NC(=O)c1cc2ccc3cccnc3c2[nH]1	nt	15%	nt	-12%	nt	-4%
Cc1ccccc1CCNC(=O)c1ccc2c(c1)c(C)c(C)n2Cc1ccccc1	nt	10µM*	nt	-36%	nt	0%
COc1cc(C)c(CN2C[C@H](Sc3nc4ccccc4[nH]3)C[C@H]2C(=O)N(C)C)cc1C	nt	nt	i	nt	nt	nt
O=C(/C=C/Nc1ccccc1F)c1ccc(Br)cc1	-18%	-17%	i	-60%	46%	2%
COc1ccc(/C=C/C(=O)CC(O)(c2ccccc2)C(F)(F)F)cc1 (stereo not drawn)	-3%	?	i	10µM*	-21%	?
CC1CCCC(C)N1CCCNC(=O)c1ccc2c(c1)NC(=O)c1ccccc1S2 (stereo not drawn)	1%	?	i	-20%	-13%	-12%
Cc1ccc2c(c1)C(=O)C(=O)N2CCCOc1ccccc1	10%	?	i	-38%	35%	18µM*
O=C(Nc1ccc(Cl)c(C(F)(F)F)c1)C1Cc2c(-c3ccc4c(c3)OCO4)ccnc2O1 (stereo not drawn)	-1%	?	i	-31%	?	11µM*
O=C(O)c1cccc(-n2sc3ccccc3c2=O)c1	0%	0%	?	-38%	-24%	?
CC(C)(C)OC(=O)N1CCN(/[N+]([O-])=N/Oc2ccc([N+](=O)[O-])cc2[N+](=O)[O-])CC1	nt	nt	nt	-100%	nt	?
OC(c1ccc(Cl)cc1)c1ncc(-c2cccc(C(F)(F)F)c2)[nH]1 (stereo not drawn)	3%	?	i	10µM*	?	?
O=C(CNC(=O)c1ccncc1)N/N=C/c1cc(Br)ccc1O	-1%	2%	?	-1%	?	?
Cc1cc(C)cc(NS(=O)(=O)c2ccc3[nH]cc(C(=O)NCCc4ccccc4)c(=O)c3c2)c1	nt	-6%	?	-23%	-15%	-26%
COc1ccc(CC(=O)Nc2ccc(OC(C)=O)cc2C(=O)O)cc1	-2%	8%	i	1.1µM*	nt	0%
Cc1ccnc(NC(=O)c2oc3ccccc3c2C)c1	0%	11µM*	i	-22%	-31%	0%
CCN(CC)c1ccc(N=C2C(=O)Nc3ccccc32)cc1	-2%	-28%	?	13µM*	?	?
N#C/C(=N\Nc1cccc(C(F)(F)F)c1)C(=O)c1ccsc1	-1%	?	i	-81%	nt	10µM*
CCn1c(SC(C)C(=O)Nc2ccc(C)cc2)nnc1-c1ccccc1 (stereo not drawn)	nt	nt	nt	-60%	nt	-6%
Cc1c(C(=O)N(C)C2CCCCC2)sc2ncnc(N3CCN(c4ccccc4)CC3)c12	11%	?	i	-32%	nt	?
O=C(Nc1ccc2oc(-c3ccc4ccccc4c3)nc2c1)c1cc(Cl)ccc1Cl	nt	5%	nt	-12%	nt	-27%
COc1ccc(Nc2cc(C)c3c(O)cccc3n2)cc1	1%	13µM*	i	-24%	50%	?
SMILES	GLP-1R agonist	GLP-1R inv ag	S2 tox	HepG2 viability	ATXN2 expr inh	TGFb SMAD3 inh
O=S(=O)(NCC(Nc1ccc(Cl)cc1)c1ccccc1)c1ccc(Cl)cc1 (stereo not drawn)	-54%	?	i	-66%	?	13µM*
CC(C)OC(=O)NC(c1ccccc1)C(Cl)(Cl)Cl (stereo not drawn)	11%	11µM*	i	-18%	-20%	-11%
OC(c1cccc(Cl)c1)c1ncc(-c2ccc(Oc3ccccc3)cc2)[nH]1 (stereo not drawn)	-7%	?	nt	11µM*	?	18µM*
NC(N)=N/N=C(\N=Nc1ccccc1)c1ccc(Cl)cc1	-5%	10µM*	?	-57%	-9%	-18%
CCCCCCOc1ccc(/C(C)=N/NC2=NCCN2)cc1[N+](=O)[O-]	17%	?	18µM*	20µM*	nt	?
CCCCCCOc1ccc(/C=C/C(=O)Nc2sc3c(c2C(=O)OC)CCC3)cc1OC	nt	?	14µM*	-102%	?	7.9µM*
CC1c2ccccc2SC(CCCN(C)C)c2ccccc21 (stereo not drawn)	19%	11µM*	i	-50%	4%	10%
Cc1ccc2c(C(=O)CNc3nc(C)c(C)s3)c(C)[nH]c2c1	nt	nt	nt	-34%	nt	?
O=C(NCc1ccc(Cl)cc1)c1ccc(-c2ccccc2C(F)(F)F)o1	-3%	?	i	-59%	-17%	16µM*
CCOC(=O)c1c(NC(=O)c2cc(=O)c3cc(C)ccc3o2)sc2c1CCCC2	nt	6%	i	9%	3%	0%
CC1=NN(c2ccc([N+](=O)[O-])cc2)C(=O)/C1=C\N(C)C	3%	10%	i	4.5µM*	11%	0%
CC(C)CC(NC(=O)OCc1ccccc1)C(=O)NC(Cc1ccccc1)C(=O)CCl (stereo not drawn)	-6%	?	nt	-102%	?	10µM*
CN(CCOc1ccc(Cl)cc1)C(=O)c1cc(-c2ccco2)nc2ccccc12	2%	10µM*	?	-18%	?	?
COc1ccc(NC(NC(=O)c2ccc(OC)cc2)C(Cl)(Cl)Cl)cc1 (stereo not drawn)	-13%	?	i	-10%	-3%	0%
